The values that follow come from PubChem BioAssay (Tox21).

Experiment [1] is described as follows: Nuclear factor erythroid 2-related factor 2/antioxidant responsive element (Nrf2/ARE) small molecule agonists: luciferase reporter gene qHTS assay in human keratinocytes (AID 1919969). Note: nearly all actives have a fitted effect of over 35% in size. Note: potency is the fitted concentration of half-maximal effect.
Experiment [2] deals with KiSS-1 receptor (Homo sapiens) (UniProt Q969F8). The experiment can be described thus: Human kisspeptin (KISS1R) small molecule agonists, calcium flux assay in KISS1R-HEK293 cells (AID 1920064; active = well fitted activation curve with a large enough effect in the repeat runs). Put shortly: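 Triplicate 15-concentration series were applied to dye-loaded human KISS1R HEK293 cells, and agonist-evoked calcium fluorescence was captured for 3 min.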
KiSS-1 receptor (Homo sapiens), sequence (Q969F8 whole entry, looked up): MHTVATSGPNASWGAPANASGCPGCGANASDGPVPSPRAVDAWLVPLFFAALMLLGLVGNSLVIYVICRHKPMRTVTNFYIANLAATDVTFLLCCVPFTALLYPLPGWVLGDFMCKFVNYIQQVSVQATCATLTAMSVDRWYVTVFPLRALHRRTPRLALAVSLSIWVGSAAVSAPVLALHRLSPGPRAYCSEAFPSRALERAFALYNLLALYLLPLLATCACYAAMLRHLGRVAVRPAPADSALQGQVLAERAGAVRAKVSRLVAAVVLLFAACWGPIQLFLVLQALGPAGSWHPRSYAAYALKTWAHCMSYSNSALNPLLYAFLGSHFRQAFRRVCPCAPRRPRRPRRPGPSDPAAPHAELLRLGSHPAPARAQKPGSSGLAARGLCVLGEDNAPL
The nature of experiment [3]: G protein-coupled receptor (GPCR) small molecule agonists, calcium flux assay: HEK293 wild type cell line counter screen (AID 1920065). In a few lines: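 Non-specific calcium responders were flagged by adding DMSO-dissolved compounds to dye-loaded cells and reading 480/540 nm fluorescence each second for 3 min; ATP served as positive control.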
(Calcium flux is commonly read through the fluorescence of an indicator in the cells.)

Experiment [4] in a line: p53 small molecule agonists, cell-based qHTS assay with human liver microsomes (AID 1963577).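 Note: p53 response element beta-lactamase reporter cells with liver microsomes plus NADPH.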 Put shortly:
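Steps: plate p53RE-bla cells, incubate 5 h at 37 C; add compound in DMSO; add microsomes (0.5 mg/mL final) and NADPH (0.5 mg/mL final); incubate 16 h at 37 C; add LiveBLAzer, 2 h RT; read fluorescence.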

Experiment [5] is described as follows: p53 small molecule agonists, cell-based qHTS assay with rat liver microsomes (AID 1963578). In a few lines: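 Metabolic activation is supplied by rat liver microsomes with NADPH (each 0.5 mg/mL final). p53RE-bla cells incubate with compound 16 h at 37 C; reporter activity is measured by LiveBLAzer fluorescence.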
In general terms: Quantitative high-throughput screening tests each substance at several concentrations.

The nature of experiment [6]: p53 small molecule agonists, cell-based qHTS assay with rat liver microsomes: qHTS cell viability counter screen (AID 1963580). Note: nearly all actives have a fitted effect of over 45% in size. Put shortly: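 Luminescent ATP readout (CellTiter-Glo, 30 min at room temperature) reports viability of p53RE-bla HCT-116 cells after 16 h at 37 C with test compounds under metabolic activation by rat liver microsomes and NADPH at 0.5 mg/mL final each.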

A short description of experiment [7]: p53 small molecule agonists, cell-based qHTS assay: qHTS cell viability counter screen (AID 1963581). Note: nearly all actives have a fitted effect of over 45% in size. In a few lines: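 Multiplexed with the reporter read, a CellTiter-Glo step (30 min, room temperature) gauges ATP-based viability of HCT-116 p53RE-bla cells after 16 h compound incubation at 37 C.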
Experiment [8] can be described thus: p53 small molecule agonists, cell-based qHTS assay (AID 1963582; active = well fitted activation curve with a large enough effect in the signal ratio in the repeat runs, not every such curve was filed as active; the % refers to the signal ratio). In a few lines: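 Beta-lactamase reporter cells (p53RE-bla) treated with compounds for 16 h at 37 C; FRET substrate, 2 h, room temperature; fluorescence intensity.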
Experiment [9] in a line: cAMP Responsive Elements (CRE) small molecule agonists, cell-based qHTS assay (AID 1963590). Note: potency is the fitted concentration of half-maximal effect. Put shortly:
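Quantitative HTS for CRE agonists: HEK 293T CRE-bla cells, overnight plating, 3 h compound incubation at 37 C/5% CO2, then 2 h room-temperature LiveBLAzer B/G FRET substrate loading.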

A short description of experiment [10]: cAMP Responsive Elements (CRE) small molecule antagonists, cell-based qHTS assay (AID 1963591; active = well fitted inhibition curve with a large enough effect in the signal ratio in the repeat runs, not every such curve was filed as active; the % refers to the signal ratio). Put shortly: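 Fluorescence intensity from cleaved LiveBLAzer B/G substrate (2 h, room temperature) quantified CRE-bla activity in HEK 293T cells exposed 3 h to compound with 0.25 uM final NKH477.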
Experiment [11] addresses Beta-2 adrenergic receptor (Homo sapiens) (UniProt P07550). The experiment can be described thus: Adrenergic beta2 receptor (ADRB2) small molecule antagonists, cell-based qHTS assay (AID 1963592). Note: series mostly up to about 92 µM; nearly all actives have a fitted effect of over 50% in size. In a few lines:
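Assay format: CHO-ADRB2 cells, 18-20hr seeding at 37C/5% CO2, then compound plus 1nM isoproterenol agonist mix for 0.5hr RT. Homogeneous time-resolved fluorescence cAMP detection after 1hr, expressed as 665/615 nm ratio.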

For experiment [12] the target is unchanged. As to the kind of experiment: Adrenergic beta2 receptor (ADRB2) small molecule agonists, cell-based qHTS assay (AID 1963593).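 Note: CHO cells stably overexpressing human ADRB2.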 Put shortly:
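CHO cells stably over-expressing ADRB2 were plated overnight at 37C, then dosed with compounds plus a stimulation mix containing 100uM IBMX and 25uM Ro-20-1724 for 0.5hr at room temperature. cAMP was measured by HTRF competition, 1hr.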

The target in experiment [13] is D(2) dopamine receptor (Homo sapiens) (UniProt P14416). As to the kind of experiment: Dopamine D2 receptor (DRD2) small molecule agonists, cell-based qHTS assay (AID 1963594). Note: nearly all actives have a fitted effect of over 35% in size. Put shortly:
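HEK293 cells stably expressing DRD2 were cultured 24 h at 37 C, then given Ro20-1724 (0.1 mM final) and compounds for 10 min at room temperature. NKH477 (200nM) was then added for 30 min. cAMP was read by HTRF.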

Experiment [14] in a line: p53 small molecule agonists, cell-based qHTS assay with human liver microsomes: qHTS cell viability counter screen (AID 1963579). Note: nearly all actives have a fitted effect of over 45% in size. Put shortly:
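After the 460/530 nm beta-lactamase read, CellTiter-Glo was added to the same wells and luminescence measured after 30 min at room temperature, giving viability of p53RE-bla cells treated 16 h with compounds plus microsomes and NADPH.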

The target of experiment [15] is Muscarinic acetylcholine receptor M1 (Homo sapiens) (UniProt P11229). As to the kind of experiment: Cholinergic receptor muscarinic 1 (CHRM1) small molecule antagonists, cell-based qHTS assay (AID 1963588). Note: nearly all actives have a fitted effect of over 40% in size. Note: potency is the fitted concentration of half-maximal effect. In a few lines:
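Compounds were tested at 15 concentrations in three independent runs. Dye-loaded CHRM1-CHO cells were exposed 5 min at room temperature before stimulation by acetylcholine added at 50nM. Intracellular calcium was read kinetically on FDSS for 3 min.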

For experiment [16] the target is unchanged. The experiment can be described thus: Cholinergic receptor muscarinic 1 (CHRM1) small molecule agonists, cell-based qHTS assay (AID 1963589). Note: nearly all actives have a fitted effect of over 35% in size. In a few lines: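 qHTS, 15-point titration, 3 independent runs: compounds pin-transferred onto dye-loaded CHRM1-CHO cells (human M1), calcium fluorescence followed every second to detect agonism.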
The target of experiment [17] is 5-hydroxytryptamine receptor 2A (Homo sapiens) (UniProt P28223). As to the kind of experiment: 5-hydroxytryptamine receptor 2A (HTR2A) small molecule antagonists, cell-based qHTS assay (AID 1963586). Note: nearly all actives have a fitted effect of over 45% in size. Note: potency is the fitted concentration of half-maximal effect. In a few lines: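 CHO cells stably expressing human HTR2A were plated for 18 h at 37 C, then loaded with calcium dye for 1 h. Compounds were preincubated 5 min at room temperature before DOI (4 nM solution) was added. Kinetic fluorescence was read for 3 min.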
5-hydroxytryptamine receptor 2A (Homo sapiens), sequence (P28223 whole entry, looked up): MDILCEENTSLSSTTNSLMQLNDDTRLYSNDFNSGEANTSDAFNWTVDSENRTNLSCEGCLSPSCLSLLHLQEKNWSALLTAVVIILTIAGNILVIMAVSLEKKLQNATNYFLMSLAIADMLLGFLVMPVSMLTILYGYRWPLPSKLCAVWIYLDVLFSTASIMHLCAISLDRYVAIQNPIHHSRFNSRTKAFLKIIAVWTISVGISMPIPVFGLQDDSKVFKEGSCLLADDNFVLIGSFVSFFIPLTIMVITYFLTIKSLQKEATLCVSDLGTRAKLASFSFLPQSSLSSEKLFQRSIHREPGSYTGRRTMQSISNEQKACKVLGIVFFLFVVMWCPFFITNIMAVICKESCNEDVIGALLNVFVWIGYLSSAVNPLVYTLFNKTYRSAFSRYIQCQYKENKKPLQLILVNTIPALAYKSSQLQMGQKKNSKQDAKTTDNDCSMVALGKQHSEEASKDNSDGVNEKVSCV

For experiment [18] the target is unchanged. The experiment can be described thus: 5-hydroxytryptamine receptor 2A (HTR2A) small molecule agonists, cell-based qHTS assay (AID 1963587). Note: nearly all actives have a fitted effect of over 30% in size. Note: potency is the fitted concentration of half-maximal effect. In a few lines: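 HTR2A-CHO cells, plated 18 h at 37 C/5% CO2, dye-loaded 1 h at 37 C; compounds in DMSO added by pin tool (agonist mode). Intracellular calcium flux read as kinetic fluorescence on FDSS over 2 min at 1 s intervals.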

The target in experiment [19] is D(2) dopamine receptor (Homo sapiens) (UniProt P14416). The experiment can be described thus: Dopamine D2 receptor (DRD2) small molecule antagonists, cell-based qHTS assay (AID 1963595; active = well fitted inhibition curve with a large enough effect in the signal ratio in the repeat runs, with a control signal flat; the % refers to the signal ratio). In a few lines:
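HEK293 cells stably expressing DRD2 were preincubated with 0.1 mM Ro20-1724, then with compound for 10 min at room temperature. Cells were stimulated with 200 nM NKH477 plus 12 nM quinpirole for 30 min, and cAMP was read by HTRF.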

The target in experiment [20] is Gonadotropin-releasing hormone receptor (Homo sapiens) (UniProt P30968). As to the kind of experiment: Human gonadotropin-releasing hormone receptor (GnRHR) small molecule agonists, calcium flux assay in GnRHR-HEK293 cells (AID 1920063). Note: nearly all actives have a fitted effect of over 35% in size. Note: potency is the fitted concentration of half-maximal effect. Put shortly:
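Calcium flux, agonist mode, human GnRHR stably integrated in HEK293; dye 1 h at 37 C before compound; Ex/Em=480/540 kinetic read, 3 min; 15 concentrations, triplicate.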

The structures appear in SMILES notation. Records with an inconclusive call do not appear. Active and inactive are the calls of the source. Unless noted, calls come from the whole dose curve.

D(2) dopamine receptor (Homo sapiens), sequence (P14416 whole entry, looked up): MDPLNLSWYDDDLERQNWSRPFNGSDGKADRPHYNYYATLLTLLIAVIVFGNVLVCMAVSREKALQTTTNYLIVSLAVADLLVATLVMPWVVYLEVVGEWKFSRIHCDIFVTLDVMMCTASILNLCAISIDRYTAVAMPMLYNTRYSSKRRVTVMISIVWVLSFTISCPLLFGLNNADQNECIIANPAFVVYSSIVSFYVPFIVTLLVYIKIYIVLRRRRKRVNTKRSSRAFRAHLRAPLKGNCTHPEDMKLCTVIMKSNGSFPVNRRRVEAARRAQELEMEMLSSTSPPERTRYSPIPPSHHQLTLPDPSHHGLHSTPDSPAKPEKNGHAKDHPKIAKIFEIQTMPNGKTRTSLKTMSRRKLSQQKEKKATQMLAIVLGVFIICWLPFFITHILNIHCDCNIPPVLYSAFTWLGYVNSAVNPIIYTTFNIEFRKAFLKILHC
Beta-2 adrenergic receptor (Homo sapiens), sequence (P07550 whole entry, looked up): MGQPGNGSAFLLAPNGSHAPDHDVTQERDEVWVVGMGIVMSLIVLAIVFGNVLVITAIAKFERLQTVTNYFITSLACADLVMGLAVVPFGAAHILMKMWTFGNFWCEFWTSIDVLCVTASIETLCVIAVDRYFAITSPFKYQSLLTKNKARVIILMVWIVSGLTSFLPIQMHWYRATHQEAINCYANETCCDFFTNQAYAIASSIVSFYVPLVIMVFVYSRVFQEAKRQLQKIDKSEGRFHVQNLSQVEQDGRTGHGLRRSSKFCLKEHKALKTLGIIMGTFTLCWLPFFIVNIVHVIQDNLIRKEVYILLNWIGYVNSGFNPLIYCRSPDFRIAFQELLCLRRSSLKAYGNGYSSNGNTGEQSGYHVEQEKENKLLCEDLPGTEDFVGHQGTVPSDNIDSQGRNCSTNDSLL
Muscarinic acetylcholine receptor M1 (Homo sapiens), sequence (P11229 whole entry, looked up): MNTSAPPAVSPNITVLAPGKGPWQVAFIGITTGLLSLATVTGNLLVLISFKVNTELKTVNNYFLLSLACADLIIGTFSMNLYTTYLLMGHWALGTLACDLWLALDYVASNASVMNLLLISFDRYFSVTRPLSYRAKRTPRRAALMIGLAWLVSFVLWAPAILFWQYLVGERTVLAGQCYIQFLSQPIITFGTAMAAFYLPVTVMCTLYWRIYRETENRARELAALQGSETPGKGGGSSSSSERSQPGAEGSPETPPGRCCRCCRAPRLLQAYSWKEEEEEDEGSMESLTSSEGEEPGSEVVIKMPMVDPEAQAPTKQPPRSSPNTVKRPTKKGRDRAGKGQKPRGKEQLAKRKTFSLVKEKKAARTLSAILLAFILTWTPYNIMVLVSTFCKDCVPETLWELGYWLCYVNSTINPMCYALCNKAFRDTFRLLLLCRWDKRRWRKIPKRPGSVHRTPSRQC
Gonadotropin-releasing hormone receptor (Homo sapiens), sequence (P30968 whole entry, looked up): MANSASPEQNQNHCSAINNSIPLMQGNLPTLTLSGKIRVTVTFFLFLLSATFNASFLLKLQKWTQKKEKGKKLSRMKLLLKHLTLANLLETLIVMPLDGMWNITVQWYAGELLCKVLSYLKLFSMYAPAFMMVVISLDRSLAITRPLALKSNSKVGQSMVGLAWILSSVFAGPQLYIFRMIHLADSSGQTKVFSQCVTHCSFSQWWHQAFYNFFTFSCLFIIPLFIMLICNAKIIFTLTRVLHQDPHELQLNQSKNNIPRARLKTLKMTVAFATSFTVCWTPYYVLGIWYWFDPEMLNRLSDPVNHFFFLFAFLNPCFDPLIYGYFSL

With `NC(N)=N/N=C/c1c(Cl)cccc1Cl`, the Potency result in experiment [1], in experiment [2], in [3], in experiment [4], in experiment [5] and in experiment [6] was “inactive” throughout. In addition, the Potency entry in experiment [7], in experiment [8], in [9], in [10], in [11] and in experiment [12] was “inactive” throughout. The Potency result in [13] is “inactive”.
With `Nc1ccc(N)c2c1C(=O)c1ccccc1C2=O`, the Potency result in experiment [1], in [2], in experiment [3], in experiment [4], in experiment [5] and in experiment [14] was “inactive” each time. In addition, the Potency entry in experiment [6], in [7], in [15], in experiment [16] and in experiment [9] was “inactive” throughout.
As for `CC1CCCNC1` (configuration not stated), in experiment [1], the Potency is 67.1 µM (active). For the same molecule, the Potency entry in experiment [2], in experiment [3], in experiment [4], in [5], in experiment [7] and in experiment [8] was “inactive” throughout. For the same molecule, the Potency result in experiment [17], in experiment [18], in [15], in experiment [16], in experiment [9] and in [10] was “inactive” in each case. Also, the Potency result in experiment [11], in experiment [12] and in experiment [19] was “inactive” throughout.
As for `CCCCCCCCCCCCCOS(=O)(=O)O`, the Potency entry in experiment [1], in experiment [2], in experiment [3], in [4], in [5] and in [6] was “inactive” in each case. Also, the Potency result in experiment [7], in experiment [8], in experiment [15], in [16], in [10] and in [13] was “inactive” in each case. The Potency result in experiment [19] was “inactive”. Also, in [17], the Potency is 42.1 µM (active).
For `CCc1cc2cc(OC)c(OC)cc2c(Cc2ccccc2)n1`, the Potency result in experiment [1], in experiment [2], in [3], in [4], in [5] and in [6] was “inactive” in each case. The Potency entry in experiment [8], in [15], in [10], in experiment [11], in [12] and in [19] was “inactive” in each case. In addition, in experiment [9], the Potency was 11.9 µM (active).
As for `CN1CCC(Nc2ncc3ncnc(Nc4ccc(F)c(Cl)c4)c3n2)CC1`, the Potency result in [1], in [20], in experiment [3], in [14], in [6] and in experiment [17] was “inactive” throughout. Besides, the Potency entry in experiment [18], in experiment [16], in experiment [13] and in experiment [19] was “inactive” in each case. Besides, in [15], the Potency is 8.18 µM (active).
In the case of `c1ccc2c(c1)-c1ccc3ccc4cccc5cc-2c1c3c45`, the figures for the Potency in [1], in [20] and in experiment [18] were 13.3 µM (active), 6.74 µM (active) and 10.7 µM (active), respectively. Moreover, the Potency result in experiment [14], in [6], in experiment [7], in [16], in experiment [11] and in [13] was “inactive” in each case. For the same molecule, the Potency result in experiment [19] is “inactive”.
For `O=c1cc(-c2ccccc2)oc2cc(O)cc(O)c12`, the Potency in experiment [1] is 24.3 µM (active). Moreover, the Potency entry in [2], in [3], in experiment [4], in experiment [5], in experiment [14] and in experiment [6] was “inactive” in each case. Besides, the Potency entry in experiment [17], in experiment [18], in experiment [15], in experiment [16], in experiment [11] and in [13] was “inactive” in each case. In addition, in experiment [19], the Potency result was “inactive”.
`OC12N=C(c3ccccc3)SC1Cc1cc(Cl)ccc12` (configuration not stated): the Potency in [1] was 17.2 µM (active). The Potency entry in experiment [2], in experiment [3], in experiment [4], in experiment [5], in [14] and in [6] was “inactive” in each case. For the same molecule, the Potency entry in experiment [8], in [17], in [18], in [15], in [16] and in experiment [10] was “inactive” each time. Moreover, the Potency entry in experiment [13] and in experiment [19] was “inactive” each time.
